PubChem BioAssay (Tox21)
Inconclusive results are not listed. Unmarked numbers belong to inactive results. Calls of active or inactive are those of the source. Calls follow the shape of the full dose curve.

The compounds below were run against D(2) dopamine receptor (Homo sapiens) (UniProt P14416) (assay: Dopamine D2 receptor (DRD2) small molecule agonists, cell-based qHTS assay (AID 1963594; also: nearly all actives have a fitted effect of over 35% in size)). Conditions: HEK293-DRD2 cAMP HTRF, agonist mode, 30 min; series mostly up to 92.4 µM; activation: at the top concentration.
From the text: National Center for Advancing Translational Sciences [NCATS]
Division of Preclinical Innovation [DPI]
U.S. Environmental Protection Agency [EPA]
National Institutes of Environmental Health Sciences [NIEHS]
National Toxicology Program [NTP]
U.S. Food and Drug Administration [FDA]
DRD2 is the D2 subtype of the dopamine receptor, which is coupled to Gi subtype of G protein-coupled receptor. This G protein-coupled receptor inhibits adenylyl cyclase activity. The DRD2-HEK293 cell line stably expressing D2 dopamine receptor can be used for screening agonists and antagonists of interactions between D2 and its ligands. The Hek293-DRD2 cAMP assay is based on HTRF technology. It measures changes of cAMP accumulation in response to Gi coupled GPCR activation or inhibition.
Tox21 Assay Protocol Summary:
DRD2-Hek293 cells were dispensed at 600 cells/3uL/well in 1536-well white plates using a Multidrop Dispenser. After the assay plates were incubated at a 37 C/5% CO2 incubator for 24 h, 1 uL of Ro20-1724 at final concentration of 0.1 mM was transferred to the assay plate by a Flying Reagent Dispenser. Following Ro20-1724 addition, 23 nL of compound dissolved in DMSO, positive controls or DMSO only was added to the assay plates via Wako pintool station. The assay plates were incubated at room temperature for 10 min. Next, 1 uL of NKH477 at 200nM was added into the plates. After the assay plates were incubated at room temperature for an additional 30 min, 2.5 ul/well of cAMP-d2 and 2.5 ul/well of anti-cAMP-cryptate were added respectively into the assay plates using a Flying Reagent Dispenser. The plates were incubated at room temperature for 1 h. The fluorescence intensity in the plates was measured at 340 nm excitation and 665 & 620 nm emission by an Envision plate reader.
% is scaled to controls: 0 for no effect and ±100 for the full control effect; potency is read from the fitted curve at half-maximal effect.

D(2) dopamine receptor (Homo sapiens), sequence (P14416 whole entry, looked up): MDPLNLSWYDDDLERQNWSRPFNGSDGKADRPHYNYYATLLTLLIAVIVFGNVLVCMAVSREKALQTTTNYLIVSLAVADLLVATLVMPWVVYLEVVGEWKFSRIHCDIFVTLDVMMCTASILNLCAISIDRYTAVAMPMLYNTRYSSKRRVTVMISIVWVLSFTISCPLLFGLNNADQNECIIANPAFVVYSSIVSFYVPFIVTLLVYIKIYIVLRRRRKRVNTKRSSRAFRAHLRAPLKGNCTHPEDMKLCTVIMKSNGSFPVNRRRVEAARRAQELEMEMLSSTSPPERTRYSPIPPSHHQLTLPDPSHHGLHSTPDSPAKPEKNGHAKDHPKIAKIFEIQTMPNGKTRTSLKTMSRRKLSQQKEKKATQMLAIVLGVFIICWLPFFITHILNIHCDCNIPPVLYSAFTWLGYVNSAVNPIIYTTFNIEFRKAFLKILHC

| Structure (SMILES) | activation | Potency |
| --- | --- | --- |
| C1CCC2OC2C1 (stereo not given) | -0.129% | – |
| C=CCCC(=O)/C=C/C1C(C)=CCCC1(C)C (stereo not given) | -3.93% | – |
| CC(C#N)(CCC(=O)O)N=NC(C)(C#N)CCC(=O)O (stereo not given) | -3.03% | – |
| O=[N+]([O-])c1ccc(CCO)cc1 | 0.781% | – |
| CCCCCCCCCCCCCCCC(=O)OC | 0.309% [at 19 µM] | – |
| CCCCCCCCCCCCCCCC(=O)NCCO | -6.47% [at 42.5 µM] | – |
| C/C(Cl)=C/CCl | -0.655% | – |
| OCCNCCO | – | inactive |
| CC1=CC(C)C(C=O)CC1 (stereo not given) | 4.48% | – |
| NC(=S)N/N=C/c1cccnc1 | 9.75% [at 42.5 µM] | – |
| OCC1CCC(CO)CC1 (stereo not given) | 3.95% | – |
| C[Si](C)=O | 4.84% [at 8.39 µM] | – |
| CN1CCOCC1 | – | inactive |
| N=C(N)c1ccccc1 | -0.395% | – |
| COC(=O)c1ccccc1C | 0.632% | – |
| O=Cc1cccc([N+](=O)[O-])c1 | -4.3% | – |
| CCCCCCCCc1ccc(Nc2ccc(CCCCCCCC)cc2)cc1 | -0.137% [at 42.5 µM] | – |
| C[C@]12CC[C@H]3[C@@H](CCC4=CC(=O)CC[C@@]43C)[C@@H]1CC[C@@H]2C(=O)CO | – | inactive |
| CC(CO)c1ccccc1 (stereo not given) | -6.86% | – |
| NC[C@H]1O[C@H](O[C@H]2[C@H](O)[C@@H](O[C@H]3O[C@H](CO)[C@@H](O)[C@H](N)[C@H]3O)[C@H](N)C[C@@H]2N)[C@H](N)[C@@H](O)[C@@H]1O | -0.355% [at 19 µM] | – |

| Structure (SMILES) | activation | Potency |
| --- | --- | --- |
| CC(=O)OC1CC(C)OC(C)O1 (stereo not given) | – | inactive |
| COCCOCCOCCOCCOCCO | -8.6% | – |
| NC[C@H](O)c1ccc(O)c(O)c1 | – | 16.6 µM (active) |
| CC(C)C1CCC(O)CC1 (stereo not given) | -13.1% | – |
| CC(=O)OCCC1CCCCC1 | -1.16% | – |
| C=CC(=O)OCCOC(=O)C=C | -2.54% | – |
| CCc1ccc(C)nc1 | 1.16% | – |
| O[C@@H]([C@H](O)[C@H](O)CBr)[C@H](O)CBr | -1.83% | – |
| CCCCCCCCCCCCCCC(=O)NC(CO)CCCCCCCCCCCCCC (stereo not given) | 1.3% | – |
| CCN(CC)CC(=O)OCC(=O)[C@@]1(O)CC[C@H]2[C@@H]3CCC4=CC(=O)CC[C@]4(C)[C@H]3[C@@H](O)C[C@@]21C | -9.75% [at 42.5 µM] | – |
| CCOC(=O)CC(C)=O | -0.115% | – |
| NNC(=O)c1cccc(C(=O)NN)c1 | -5.37% | – |
| C=CC(=O)OCCOC1C2CCC1C1CC=CC12 (stereo not given) | -2.06% [at 19 µM] | – |
| CC(=O)N1C[C@H](O)C[C@H]1C(=O)O | -6.6% [at 42.5 µM] | – |
| COC(=O)N[C@H](C(=O)N[C@@H](Cc1ccccc1)[C@@H](O)CN(Cc1ccc(-c2ccccn2)cc1)NC(=O)[C@@H](NC(=O)OC)C(C)(C)C)C(C)(C)C | -4.96% [at 42.5 µM] | – |
| OCCN1CCN(CCCN2c3ccccc3C=Cc3ccccc32)CC1 | -3.44% [at 42.5 µM] | – |
| O=c1oc2c(O)c(O)cc3c(=O)oc4c(O)c(O)cc1c4c23 | 15.6% [at 19 µM] | – |
| CC(=N\O)/C(C)=N/O | 2.3% | – |
| CCCO[Si](OCCC)(OCCC)OCCC | -1.08% | – |
| CCCCCCCCCCCC(=O)OC[C@@H](O)[C@H]1OC[C@H](OCCO)[C@H]1OCCO | -0.127% | – |
